Records with an inconclusive call do not appear. Active and inactive are the calls of the source. Unless noted, the call rests on the fitted dose curve; in most records, active means well fitted curve in the direction sought with a large enough effect in the repeat runs; inconclusive means weak or mixed curves; inactive means no such curve, though single readings can be large; an effect the other way counts as inactive or inconclusive.

Test [1] in a line: qHTS assay to identify small molecule antagonists of the sonic hedgehog signaling (Shh) pathway (AID 1259369; calls by dose curve; further: nearly all actives have a fitted effect of over 45% in size). The essentials:
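3T3Gli1-Luc, conditioned-medium-stimulated, 24hr cpd, 37C/5% CO2; Gli1-driven firefly Luc luminescence after 30min RT with luciferase reagent. Cells plated 4hr before cpd.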
A general note: In qHTS, concentration-response curves come from the screen itself.

Test [2] has as its target Estrogen receptor beta (Homo sapiens) (UniProt Q92731). The test is described as follows: qHTS assay to identify small molecule agonists of the estrogen receptor beta (ER-beta) signaling pathway (AID 1259377; active means well fitted activation curve with a large enough effect in the signal ratio in the repeat runs, not every such curve was filed as active; the % refers to the signal ratio; further: potency means the concentration at half of the fitted maximal effect). The procedure, abridged:
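HEK293T ER-beta-UAS-bla; 2% charcoal-stripped FBS; cells pre-incubated 6 hr, compound 16 hr, 37C/5% CO2; LiveBLAzer B/G FRET substrate 2 h RT; fluorescence intensity read.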

The target is the same in test [3]. The test is described as follows: qHTS assay to identify small molecule antagonists of the estrogen receptor beta (ER-beta) signaling pathway (AID 1259378; active means well fitted inhibition curve with a large enough effect in the signal ratio in the repeat runs, not every such curve was filed as active; the % refers to the signal ratio). The essentials: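 ER-beta-UAS-bla HEK293T cells in 2% charcoal-stripped FBS medium treated with compound plus 1nM final 17-beta-estradiol for 16 hr at 37C. Beta-lactamase reporter read by FRET substrate fluorescence after 2 hours at room temperature.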

Test [4] in a line: qHTS assay to identify small molecule agonists of the androgen receptor (AR) signaling pathway in the presence of an antagonist - cell viability counter screen (AID 1259379).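 Further: MDA-kb2 human breast cancer cells carrying an MMTV luciferase reporter; series mostly up to about 92 µM; nearly all actives have a fitted effect of over 25% in size.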 The procedure, abridged: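 Cells: MDA-kb2 (MMTV-luc, AR and GR elements), 3,000/well, 5 hr settle. Added: nilutamide 3.0uM final, then compounds (15 conc.). Incubation: 16 hr, 37C, no CO2. Read-out: CellTiter-Fluor, 1 hr, fluorescence.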

Test [5] is described as follows: qHTS assay to identify small molecule antagonists of the estrogen receptor beta (ER-beta) signaling pathway - cell viability counter screen (AID 1259382). Further: series mostly up to about 92 µM; nearly all actives have a fitted effect of over 55% in size. The procedure, abridged: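 Cells: ER-beta-UAS-bla HEK293T, 2,000/well, 2% CS-FBS, 6 hr settle. Cpd + E2 (1nM final), 16 hr, 37C/5% CO2. Bla FRET substrate 2 hr RT, then CellTiter-Glo 30 min RT, luminescence.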

Test [6] has as its target Estrogen receptor (Homo sapiens) (UniProt P03372). The test is described as follows: qHTS assay to identify small molecule agonists of the estrogen receptor alpha (ER-alpha) signaling pathway in the presence of an antagonist (AID 1259383; calls by dose curve; further: nearly all actives have a fitted effect of over 15% in size; further: potency means the concentration at half of the fitted maximal effect; on activation: top concentration of the series differs between compounds). The essentials:
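VM7Luc4E2, endog. ER-alpha + 4×ERE-luc; charcoal-stripped FBS, phenol red-free, 5 d; 24hr plating; +10.0nM ICI-182,780 (final); cpds 15 conc, 22hr, 37C/5% CO2; ONE-Glo luminescence.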

Test [7] in a line: qHTS assay to identify small molecule agonists or antagonists of the thyroid stimulating hormone receptor (TSHR) signaling pathway - wild type cell line counter screen (AID 1259384; calls by dose curve). The procedure, abridged:
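Wild-type Hek293 cells, 800/well, 18 h at 37C, then compound with Ro20-1724 for 30 min RT. cAMP by HTRF (cAMP-d2/anti-cAMP cryptate), 1 h RT, fluorescence read. 15 concentrations, triplicates.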

The target of test [8] is Thyrotropin receptor (Homo sapiens) (UniProt P16473). The test is described as follows: qHTS assay to identify small molecule antagonists of the thyroid stimulating hormone receptor (TSHR) signaling pathway (AID 1259385; calls by dose curve; further: nearly all actives have a fitted effect of over 20% in size). The procedure, abridged: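 TSHR-HEK293 cells (800/well) plated 18 h, then compounds with Ro20-1724 and TSH at 1.5 ng/mL final, 30 min at room temperature. cAMP quantified by HTRF (cAMP-d2/anti-cAMP-cryptate, 1 h); 15 concentrations in triplicate.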
Thyrotropin receptor (Homo sapiens), sequence (P16473 whole entry, looked up): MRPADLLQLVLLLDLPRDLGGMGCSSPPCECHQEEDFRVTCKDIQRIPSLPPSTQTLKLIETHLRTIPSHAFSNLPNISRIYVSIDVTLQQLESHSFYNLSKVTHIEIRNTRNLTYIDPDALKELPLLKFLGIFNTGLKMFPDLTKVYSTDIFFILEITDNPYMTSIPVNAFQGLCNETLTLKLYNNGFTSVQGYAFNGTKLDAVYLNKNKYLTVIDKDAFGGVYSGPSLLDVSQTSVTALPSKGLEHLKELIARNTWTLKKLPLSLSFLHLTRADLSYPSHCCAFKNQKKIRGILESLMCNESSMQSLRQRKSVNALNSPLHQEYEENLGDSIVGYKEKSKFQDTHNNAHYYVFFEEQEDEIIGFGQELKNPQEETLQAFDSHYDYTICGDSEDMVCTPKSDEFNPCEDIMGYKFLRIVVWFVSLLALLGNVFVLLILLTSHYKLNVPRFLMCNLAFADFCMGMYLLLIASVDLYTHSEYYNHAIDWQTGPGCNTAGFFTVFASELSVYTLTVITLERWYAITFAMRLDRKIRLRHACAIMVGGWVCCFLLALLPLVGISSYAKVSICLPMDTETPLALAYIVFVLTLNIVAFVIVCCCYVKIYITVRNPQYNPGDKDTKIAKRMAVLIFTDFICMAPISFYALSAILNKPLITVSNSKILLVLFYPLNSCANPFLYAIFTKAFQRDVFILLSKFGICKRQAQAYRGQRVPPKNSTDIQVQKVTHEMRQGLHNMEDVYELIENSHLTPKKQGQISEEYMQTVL

A short description of test [9]: qHTS assay to identify small molecule agonists of the estrogen receptor alpha (ER-alpha) signaling pathway in the presence of an antagonist - cell viability counter screen (AID 1259386).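 Further: series mostly up to about 92 µM; cells exposed to compounds for 22 h at 37 °C before the viability read; nearly all actives have a fitted effect of over 30% in size.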 The procedure, abridged:
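VM7Luc4E2, stripped-serum pre-culture 5 d; 24hr plating; +ICI-182,780 10.0nM final; cpds 15 conc, 22hr, 37C/5% CO2; CellTiter-Fluor added at 21hr, fluorescence 1hr later.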

Test [10] deals with Progesterone receptor (Homo sapiens) (UniProt P06401). The test is described as follows: qHTS assay to identify small molecule agonists of the progesterone receptor (PR) signaling pathway (AID 1346784; calls by dose curve; further: nearly all actives have a fitted effect of over 30% in size). The essentials: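 Beta-lactamase reporter read-out: after 16 hr compound treatment at 37C and a further 2 hr at room temperature with LiveBLAzer B/G FRET substrate, fluorescence was measured in PR-UAS-bla HEK 293T cells grown in 2% charcoal-stripped serum.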
Progesterone receptor (Homo sapiens), sequence (P06401 whole entry, looked up): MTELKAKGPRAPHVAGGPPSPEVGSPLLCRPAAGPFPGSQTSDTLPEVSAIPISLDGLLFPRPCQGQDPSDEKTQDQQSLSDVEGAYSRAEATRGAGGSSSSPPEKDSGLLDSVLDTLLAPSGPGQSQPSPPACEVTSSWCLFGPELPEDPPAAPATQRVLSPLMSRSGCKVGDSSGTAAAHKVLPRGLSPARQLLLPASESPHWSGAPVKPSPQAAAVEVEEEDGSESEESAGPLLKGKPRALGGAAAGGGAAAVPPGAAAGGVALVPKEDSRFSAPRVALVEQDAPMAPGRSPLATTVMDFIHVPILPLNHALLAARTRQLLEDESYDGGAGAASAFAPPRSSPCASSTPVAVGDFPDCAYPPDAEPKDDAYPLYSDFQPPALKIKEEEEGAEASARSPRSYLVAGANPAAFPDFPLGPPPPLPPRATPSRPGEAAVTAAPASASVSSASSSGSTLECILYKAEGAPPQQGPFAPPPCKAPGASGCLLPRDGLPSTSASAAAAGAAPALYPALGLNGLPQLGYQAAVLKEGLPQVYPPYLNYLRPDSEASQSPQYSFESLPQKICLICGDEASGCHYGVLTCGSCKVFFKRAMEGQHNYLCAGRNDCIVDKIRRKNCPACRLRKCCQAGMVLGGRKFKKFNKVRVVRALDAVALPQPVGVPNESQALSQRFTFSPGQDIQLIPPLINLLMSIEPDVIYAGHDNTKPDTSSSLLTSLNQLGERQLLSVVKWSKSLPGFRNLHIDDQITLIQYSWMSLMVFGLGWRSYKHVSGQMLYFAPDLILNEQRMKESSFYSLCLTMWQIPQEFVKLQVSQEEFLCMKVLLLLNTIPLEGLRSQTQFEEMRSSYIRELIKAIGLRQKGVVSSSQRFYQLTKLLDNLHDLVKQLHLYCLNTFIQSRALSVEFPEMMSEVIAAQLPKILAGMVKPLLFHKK

Test [11] shares this target. As to the kind of experiment: qHTS assay to identify small molecule antagonists of the progesterone receptor (PR) signaling pathway (AID 1346795; active means well fitted inhibition curve with a large enough effect in the signal ratio in the repeat runs, not every such curve was filed as active; the % refers to the signal ratio; further: potency means the concentration at half of the fitted maximal effect). The essentials: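 Read-out is fluorescence from the LiveBLAzer B/G FRET substrate, cleaved by a UAS-controlled beta-lactamase in PR-UAS-bla HEK293T cells after 16 hr exposure to compound plus 1 nM promegestone (final), followed by 2 hr at room temperature.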

A short description of test [12]: qHTS assay to identify small molecule antagonists of the progesterone receptor (PR) signaling pathway - cell viability counter screen (AID 1346798). Further: nearly all actives have a fitted effect of over 50% in size. Further: potency means the concentration at half of the fitted maximal effect. The essentials: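 HEK293T PR-UAS-bla, 2% charcoal-stripped FBS; 4 hr pre-plate; cpd + R5020, 16 h 37C; LiveBLAzer read first; then CellTiter-Glo 30 min RT, luminescence.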
Test [13] is described as follows: qHTS assay to identify small molecule agonists of the progesterone receptor (PR) signaling pathway - cell viability counter screen (AID 1346799; calls by dose curve; further: nearly all actives have a fitted effect of over 45% in size). The procedure, abridged: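 Luminescence from CellTiter-Glo, added after the beta-lactamase FRET read in the same wells, gave cytotoxicity in PR-UAS-bla HEK293T cells treated with compounds for 16 hr at 37C.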
A short description of test [14]: qHTS assay to identify small molecule antagonists of the TGF-beta/Smad signaling pathway - cell viability counter screen (AID 1346824). Further: nearly all actives have a fitted effect of over 50% in size. The procedure, abridged:
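SBE-bla HEK 293T cells, incubated overnight, then compound plus 0.25 ng/mL TGF-beta1 (stock added) for 5 hr at 37 C. Viability was read in the same wells by CellTiter-Glo luminescence after 30 min at room temperature.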

A short description of test [15]: qHTS assay to identify small molecule agonists of the TGF-beta/Smad signaling pathway - cell viability counter screen (AID 1346829). Further: top concentration of the series differs between compounds; nearly all actives have a fitted effect of over 45% in size. The essentials:
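Tox21 qHTS format: SBE-bla HEK 293T cells treated with DMSO-dissolved compounds for 5 hr; CellTiter-Glo luminescence after 30 min at room temperature.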

Test [16] can be described thus: qHTS assay to identify small molecule agonists of the TGF-beta/Smad signaling pathway (AID 1346859; active means well fitted activation curve with a large enough effect in the signal ratio in the repeat runs, not every such curve was filed as active; the % refers to the signal ratio; further: series mostly up to about 77 µM). The essentials:
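SBE-bla HEK 293T, 4,000 cells/well, plated o/n; cpd in DMSO, 5 hr, 37 C/5% CO2; B/G FRET substrate 2 hr RT; ex 405, em 460/530 nm.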

The nature of test [17]: qHTS assay to identify small molecule agonists of the estrogen receptor beta (ER-beta) signaling pathway - cell viability counter screen (AID 1259380). Further: nearly all actives have a fitted effect of over 30% in size. The procedure, abridged: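 HEK293T ER-beta-UAS-bla; 2% CS-FBS; 6 hr pre-plate, 16 hr cpd at 37C/5% CO2; LiveBLAzer read first, then CellTiter-Glo 30 min RT, luminescence.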
Test [18] deals with Thyrotropin-releasing hormone receptor (Homo sapiens) (UniProt P34981). As to the kind of experiment: qHTS assay to identify small molecule antagonists of the thyrotropin-releasing hormone receptor (TRHR) signaling pathway (AID 1346877; active means well fitted inhibition curve with a large enough effect in the repeat runs, not every such curve was filed as active; further: series mostly up to about 51 µM). The procedure, abridged:
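Intracellular calcium fluorescence, read kinetically every second over 3 min, reports TRH-evoked signalling in HEK293 cells carrying TRHR. Test compounds were added 5 min ahead of a 1 nM TRH challenge.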

Estrogen receptor beta (Homo sapiens), sequence (Q92731 whole entry, looked up): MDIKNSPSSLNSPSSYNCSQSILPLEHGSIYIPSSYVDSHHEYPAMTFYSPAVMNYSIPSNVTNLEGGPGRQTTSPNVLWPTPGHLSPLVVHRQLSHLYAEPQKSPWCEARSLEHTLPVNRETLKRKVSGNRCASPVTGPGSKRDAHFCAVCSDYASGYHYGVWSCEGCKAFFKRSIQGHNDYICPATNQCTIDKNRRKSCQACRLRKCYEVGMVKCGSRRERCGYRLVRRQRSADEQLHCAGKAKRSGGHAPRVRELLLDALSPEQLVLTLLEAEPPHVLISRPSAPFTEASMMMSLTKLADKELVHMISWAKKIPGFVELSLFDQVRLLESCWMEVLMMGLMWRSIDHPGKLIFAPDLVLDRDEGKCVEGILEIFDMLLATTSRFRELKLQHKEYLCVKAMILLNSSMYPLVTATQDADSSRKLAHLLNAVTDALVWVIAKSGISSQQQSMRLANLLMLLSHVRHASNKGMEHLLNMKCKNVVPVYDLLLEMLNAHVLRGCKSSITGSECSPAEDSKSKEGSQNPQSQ
Thyrotropin-releasing hormone receptor (Homo sapiens), sequence (P34981 whole entry, looked up): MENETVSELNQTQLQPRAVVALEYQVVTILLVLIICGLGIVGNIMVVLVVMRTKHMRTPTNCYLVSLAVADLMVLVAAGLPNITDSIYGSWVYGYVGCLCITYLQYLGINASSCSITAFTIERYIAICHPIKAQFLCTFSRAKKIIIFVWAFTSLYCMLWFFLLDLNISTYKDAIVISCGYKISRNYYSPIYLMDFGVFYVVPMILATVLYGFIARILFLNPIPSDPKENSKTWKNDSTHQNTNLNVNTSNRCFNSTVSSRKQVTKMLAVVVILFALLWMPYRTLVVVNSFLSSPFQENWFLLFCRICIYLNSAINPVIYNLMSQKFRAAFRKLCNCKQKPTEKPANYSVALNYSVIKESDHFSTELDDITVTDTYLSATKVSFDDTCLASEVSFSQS
Estrogen receptor (Homo sapiens), sequence (P03372 whole entry, looked up): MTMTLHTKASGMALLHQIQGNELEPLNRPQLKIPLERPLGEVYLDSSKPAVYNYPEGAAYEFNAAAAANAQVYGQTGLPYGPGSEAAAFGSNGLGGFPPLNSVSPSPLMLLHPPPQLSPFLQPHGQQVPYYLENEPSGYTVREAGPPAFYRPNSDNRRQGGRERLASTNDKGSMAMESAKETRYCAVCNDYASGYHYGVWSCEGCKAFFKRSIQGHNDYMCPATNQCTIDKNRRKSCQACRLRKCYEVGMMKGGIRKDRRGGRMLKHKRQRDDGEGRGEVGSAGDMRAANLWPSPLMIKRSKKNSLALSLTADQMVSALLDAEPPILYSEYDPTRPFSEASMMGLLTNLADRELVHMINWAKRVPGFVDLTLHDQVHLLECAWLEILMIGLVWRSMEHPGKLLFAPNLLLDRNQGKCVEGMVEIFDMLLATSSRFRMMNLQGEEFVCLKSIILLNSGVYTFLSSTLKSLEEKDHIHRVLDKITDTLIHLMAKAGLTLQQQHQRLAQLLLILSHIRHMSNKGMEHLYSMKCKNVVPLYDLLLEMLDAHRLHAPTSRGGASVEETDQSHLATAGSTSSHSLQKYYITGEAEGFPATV

As to `CCCCCCCCCCCC(=O)OCC`, the Potency result in test [1], in test [2], in [3], in test [4], in test [5] and in test [6] was “inactive” throughout. The Potency entry in [8], in test [9], in [10], in [11], in test [12] and in [13] was “inactive” throughout. Besides, the result in test [7], in test [14], in test [15] and in test [16] was inactive.

As for `CC(C(=O)O)c1ccc(/C=C2\CCCCC2=O)cc1` (stereo unspecified), the Potency result in test [1], in test [4], in test [17], in test [5], in test [9] and in [10] was “inactive” in each case. Moreover, the Potency entry in test [11], in test [12] and in test [13] was “inactive” each time. Besides, the compound was classed as inactive in test [14], in [15] and in test [16].

In the case of `COc1cc(C)c(Cc2cnc(N)nc2N)cc1OC`, the Potency entry in test [4], in [5], in test [6], in test [9], in test [10] and in test [11] was “inactive” in each case. Moreover, the Potency result in test [12] is “inactive”. The call in test [14], in test [15], in test [16] and in [18] was inactive.

`CC(C)(C)N`: the Potency entry in test [1], in test [17], in test [5], in test [6], in [8] and in test [9] was “inactive” each time. Also, the Potency result in [10], in test [11], in [12] and in test [13] was “inactive” in each case. The compound was classed as inactive in test [7], in [14], in [15] and in test [16].

`CC(C)Cc1nccs1`: the Potency entry in test [1], in test [2], in [3], in test [4], in [17] and in test [5] was “inactive” throughout. Besides, the Potency entry in [8], in test [9], in test [10], in test [11], in test [12] and in test [13] was “inactive” in each case. The result in test [7], in test [14], in test [16] and in test [18] was inactive.

For `OCC(O)c1ccccc1` (stereo unspecified), the Potency entry in test [1], in [4], in test [6], in [8], in test [9] and in test [10] was “inactive” throughout. In addition, the Potency in [12] is 19.3 µM (active). Further, the compound was called inactive in [14], in test [15], in test [16] and in test [18].

Consider `CCCCC(CC)COCCC#N` (stereo unspecified), for which the Potency result in [4], in [17], in test [5], in test [8], in [9] and in test [10] was “inactive” each time. Further, the Potency result in test [11] and in [12] was “inactive” throughout. Further, the result in [7], in test [14], in [15], in [16] and in [18] was inactive.

As for `Oc1ccc(Oc2ccccc2)cc1`, the results for the Potency in test [2], in [6] and in [11] were 11.6 µM (active), 41 µM (active) and 20.6 µM (active), respectively. The Potency result in test [4], in [17], in test [5], in test [8], in test [9] and in [10] was “inactive” in each case. For the same compound, the Potency result in [12] was “inactive”. In addition, the compound was called inactive in test [14], in test [15] and in test [16].

For the compound `O=C(O)CNc1ccccc1`, the Potency entry in test [1], in [4], in test [17], in [5], in test [8] and in test [9] was “inactive” throughout. Also, the Potency entry in test [10], in [11], in test [12] and in test [13] was “inactive” each time. Besides, the result in test [7], in test [14], in [15], in test [16] and in test [18] was inactive.

Values taken from PubChem BioAssay (Tox21).
